Experimental findings from PubChem BioAssay (NCI) are described below.

Structures are written as SMILES. This is part of a sample that, as a whole, favours compounds with a hit. Of some 83,000 tested, about 20% had one in any assay.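 For each line, cells grew in 96-well plates with the test compound present at a single concentration for 48 hours.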 Activity calls are given as the source filed them. Rule for the calls: active = growth percent below 10; inactive = the rest.

The first test concerns OVCAR-3 ovarian. As to the kind of experiment: NCI-60 one-dose screen, 48 h (100 = growth as untreated, 0 = no growth, -100 = all killed). Conditions: 10 µM unless noted.
Consider `COC(=O)CC1=C(c2ccc([N+](=O)[O-])cc2)CCC1=O`, for which the growth was 121% (inactive).

Turning to `CCOC(=O)C1C(=O)NC(C(=O)OCC)(C(=O)OCC)C1CC` (stereo unspecified), the growth is 125% (inactive).

In the case of `COc1cccc(/C=N\NC(=O)c2ccncc2)c1O`, the growth was 13.6% (inactive).

Regarding `O=C(O)c1ccc(CNS(=O)(=O)c2ccc3ccccc3c2)cc1`, the growth was 94.9% (inactive).

Turning to `c1cc[n+](Cc2ccnc3ccccc23)cc1`, the growth is 118% (inactive).

Take `O=C(COc1cccc(/C=C2\Oc3ccc4ccccc4c3C2=O)c1)c1ccc([N+](=O)[O-])cc1`: the growth was 103% (inactive).

`COC(=O)Nc1ccc2ccc3c(NC(=O)OC)ccc4ccc1c2c43` (tested in a mixture with another compound): the growth is 70.5% (inactive).

As for `O=C(Nc1cccc(Cl)c1)Nc1cccc(Cl)c1`, the growth was 15.1% (inactive).

On to `COc1cc(/C=C/c2cc(/C=C/c3ccc(O)c(OC)c3)n(C(=O)c3ccc(Cl)cc3)n2)ccc1O`, for which the growth was 7.65% (active).

As to `O=C(Oc1cccc2ccccc12)c1ccccc1C(=O)c1ccccc1`, the growth was 65.6% (inactive).

On to `CCCCCN1C(=O)CCC1=O`, for which the growth was 103% (inactive).

Turning to `O=C1OC(Oc2ccccc2)(c2ccccc2)c2ccccc21` (stereo unspecified), the growth is 97% (inactive).

With `N/C(=N\c1nc2ccccc2s1)NC(=O)Nc1ccccc1Cl`, the growth is -14.2% (active).

With `NC(=O)NC1(C(=O)O)CCCC1`, the growth is 115% (inactive).

For the compound `c1ccc(-c2oc(-c3ccccc3)c3ccccc23)cc1`, the growth was 124% (inactive).

As for `O=C1NC(=O)/C(=C/c2ccc(Cl)cc2Cl)N1`, the growth is 105% (inactive).

Regarding `CC[C@@H](C)/C=C(C)/C=C/C(O)=C1\C(=O)N[C@@H](Cc2ccc(OC(=O)[C@@](OC)(c3ccccc3)C(F)(F)F)cc2)C1=O`, the growth is 67.8% (inactive).

As for `CC(=O)Nc1ccc(C(=O)COc2ccc(/C=C3\CCc4ccccc4C3=O)cc2)cc1`, the growth was 111% (inactive).

`CN(C)CCC(=O)Nc1ccc(-n2cc(-c3cccc(NC(=S)Nc4cccc(-c5cn(-c6ccc(NC(=O)CCN(C)C)cc6)nn5)c4)c3)nn2)cc1`: the growth is 94.6% (inactive).

Turning to `CC[C@@H](C)/C=C(C)/C=C/C(=O)c1c(O)c(-c2ccc(O)cc2)cn(OC2CC(=O)CCC(C)OC(=O)CC2O)c1=O` (stereo partly specified), the growth was 18.7% (inactive).

Take `O=c1c2c(=NCCCN3CCCC3)cc3c(=O)n(CCCN4CCCC4)c(=O)c4c(NCCCN5CCCC5)cc(c(O)n1CCCN1CCCC1)c2c4-3`: the growth is -21.8% (active).

Regarding `Cc1ccc2c(c1)C(=O)/C(=C\Nc1ccc(C(N)=O)cc1)C(O)O2` (stereo unspecified), the growth is 84.6% (inactive).

Turning to `Cc1nn(-c2ccccc2)cc1/C=C1\SC(N2CCCCC2)=NC1=O`, the growth was 96.4% (inactive).

Turning to `NC(=O)c1cc(Br)cc(Br)c1NS(=O)(=O)c1ccccc1`, the growth was 106% (inactive).

As for `COc1ccc2ncccc2c1Cc1c(OC)ccc2ncccc12`, the growth is 72.9% (inactive).

For the compound `CN1CCN(CCCCCN=c2cc3c(=O)n(CCCCCN4CCN(C)CC4)c(=O)c4c(NCCCCCN5CCN(C)CC5)cc5c(O)n(CCCCCN6CCN(C)CC6)c(=O)c2c5c4-3)CC1`, the growth was 3.82% (active).

For `C=C(CN1CCc2c([nH]c3ccccc23)C1)c1ccc(C(=O)Nc2ccon2)cc1`, the growth was 92.6% (inactive).

On to `O=C(Oc1ccccc1)C(Br)C(Br)c1ccccc1` (stereo unspecified), for which the growth was -47% (active).

Turning to `COc1cccc(C=Nc2cc(C(C)C)c(O)cc2C)c1O`, the growth is 100% (inactive).

For `O=C(c1ccccc1)C(CN1CCCCC1)c1ccccc1` (stereo unspecified), the growth was 14.9% (inactive).

For the compound `Nc1ccc(N=Nc2ccccc2)cc1[N+](=O)[O-]`, the growth is 102% (inactive).

`COc1ccc(C2=NN(C(N)=S)C(c3ccc4c(c3)OCO4)C2)cc1` (stereo unspecified): the growth was -21.5% (active).

For `CC(=O)c1ccc(NS(=O)(=O)c2ccc([N+](=O)[O-])cc2)cc1`, the growth is 108% (inactive).

Turning to `Nc1nc2c(nnn2Cc2ccc(Cl)c(Cl)c2)c(=O)[nH]1`, the growth is 106% (inactive).

Consider `CC1CN(CC(O)c2ccc(Br)cc2)CCO1` (stereo unspecified), for which the growth was 107% (inactive).

Take `O=C1NC(=O)/C(=C\c2ccco2)S1`: the growth is 106% (inactive).

Take `CCCCCCCSc1ncnc2[nH]ncc12`: the growth is 79.9% (inactive).

For `CN(C)CCCN=c1cc2c(=O)n(CCCN(C)C)c(=O)c3c(NCCCN(C)C)cc4c(O)n(CCCN(C)C)c(=O)c1c4c3-2`, the growth was -39.1% (active).

The subject of a further test is HS 578T breast. The test is described as above. Conditions: 10 µM unless noted.
As to `COC(=O)CC1=C(c2ccc([N+](=O)[O-])cc2)CCC1=O`, the growth was 114% (inactive).

Consider `CCOC(=O)C1C(=O)NC(C(=O)OCC)(C(=O)OCC)C1CC` (stereo unspecified), for which the growth was 129% (inactive).

With `O=C(O)c1ccc(CNS(=O)(=O)c2ccc3ccccc3c2)cc1`, the growth was 81% (inactive).

Regarding `c1cc[n+](Cc2ccnc3ccccc23)cc1`, the growth is 109% (inactive).

For `O=C(COc1cccc(/C=C2\Oc3ccc4ccccc4c3C2=O)c1)c1ccc([N+](=O)[O-])cc1`, the growth was 93.1% (inactive).

For `O=C(Nc1cccc(Cl)c1)Nc1cccc(Cl)c1`, the growth is 80.7% (inactive).

Turning to `COc1cc(/C=C/c2cc(/C=C/c3ccc(O)c(OC)c3)n(C(=O)c3ccc(Cl)cc3)n2)ccc1O`, the growth is 10.1% (inactive).

Turning to `O=C(Oc1cccc2ccccc12)c1ccccc1C(=O)c1ccccc1`, the growth was 93.5% (inactive).

`O=C1OC(Oc2ccccc2)(c2ccccc2)c2ccccc21` (stereo unspecified): the growth is 101% (inactive).

In the case of `N/C(=N\c1nc2ccccc2s1)NC(=O)Nc1ccccc1Cl`, the growth is 30% (inactive).

`c1ccc(-c2oc(-c3ccccc3)c3ccccc23)cc1`: the growth is 97.7% (inactive).

As for `CC[C@@H](C)/C=C(C)/C=C/C(O)=C1\C(=O)N[C@@H](Cc2ccc(OC(=O)[C@@](OC)(c3ccccc3)C(F)(F)F)cc2)C1=O`, the growth is 67.8% (inactive).

As to `CC(=O)Nc1ccc(C(=O)COc2ccc(/C=C3\CCc4ccccc4C3=O)cc2)cc1`, the growth was 99% (inactive).

As to `CN(C)CCC(=O)Nc1ccc(-n2cc(-c3cccc(NC(=S)Nc4cccc(-c5cn(-c6ccc(NC(=O)CCN(C)C)cc6)nn5)c4)c3)nn2)cc1`, the growth is 137% (inactive).

Regarding `CC[C@@H](C)/C=C(C)/C=C/C(=O)c1c(O)c(-c2ccc(O)cc2)cn(OC2CC(=O)CCC(C)OC(=O)CC2O)c1=O` (stereo partly specified), the growth was 35.1% (inactive).

On to `O=c1c2c(=NCCCN3CCCC3)cc3c(=O)n(CCCN4CCCC4)c(=O)c4c(NCCCN5CCCC5)cc(c(O)n1CCCN1CCCC1)c2c4-3`, for which the growth is -16.5% (active).

Turning to `Cc1ccc2c(c1)C(=O)/C(=C\Nc1ccc(C(N)=O)cc1)C(O)O2` (stereo unspecified), the growth is 97.4% (inactive).

Consider `Cc1nn(-c2ccccc2)cc1/C=C1\SC(N2CCCCC2)=NC1=O`, for which the growth was 99.7% (inactive).

On to `NC(=O)c1cc(Br)cc(Br)c1NS(=O)(=O)c1ccccc1`, for which the growth is 105% (inactive).

Regarding `COc1ccc2ncccc2c1Cc1c(OC)ccc2ncccc12`, the growth is 72.6% (inactive).

On to `CN1CCN(CCCCCN=c2cc3c(=O)n(CCCCCN4CCN(C)CC4)c(=O)c4c(NCCCCCN5CCN(C)CC5)cc5c(O)n(CCCCCN6CCN(C)CC6)c(=O)c2c5c4-3)CC1`, for which the growth was -2.4% (active).

In the case of `COc1ccccc1-n1c(-c2ccc(O)cc2C)cn2c3c(=O)[nH]c(=O)n(C)c3nc12`, the growth is 50.2% (inactive).

`C=C(CN1CCc2c([nH]c3ccccc23)C1)c1ccc(C(=O)Nc2ccon2)cc1`: the growth is 94.4% (inactive).

With `O=C(Oc1ccccc1)C(Br)C(Br)c1ccccc1` (stereo unspecified), the growth is 85.9% (inactive).

Take `Nc1ccc(N=Nc2ccccc2)cc1[N+](=O)[O-]`: the growth is 139% (inactive).

Turning to `COc1ccc(C2=NN(C(N)=S)C(c3ccc4c(c3)OCO4)C2)cc1` (stereo unspecified), the growth was -13% (active).

With `CC(=O)c1ccc(NS(=O)(=O)c2ccc([N+](=O)[O-])cc2)cc1`, the growth is 115% (inactive).

For the compound `CN(C)CCCN=c1cc2c(=O)n(CCCN(C)C)c(=O)c3c(NCCCN(C)C)cc4c(O)n(CCCN(C)C)c(=O)c1c4c3-2`, the growth was -11.2% (active).
